PubChem BioAssay (Tox21)
Results filed as inconclusive are left out. Calls of active or inactive are those of the source. The call rests on the fitted dose curve.

biological target: 5-hydroxytryptamine receptor 2A (Homo sapiens) (UniProt P28223); assay: 5-hydroxytryptamine receptor 2A (HTR2A) small molecule antagonists, cell-based qHTS assay (AID 1963586); conditions: HTR2A-CHO cells, DOI-induced calcium flux, fluorescence; series mostly up to 61.5 µM; activity, negative = inhibition: at the top concentration; further: nearly all actives have a fitted effect of over 45% in size
Summary of the method: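 Antagonist-mode intracellular calcium assay: DOI (4 nM) added after 5 min compound pre-incubation at room temperature to dye-loaded HTR2A-CHO cells. Fluorescence followed for 3 min, sampled every second.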
On the % scale 0 is the no-effect control and ±100 the full control effect.

Chain of 5-hydroxytryptamine receptor 2A (Homo sapiens) (P28223 whole entry, looked up): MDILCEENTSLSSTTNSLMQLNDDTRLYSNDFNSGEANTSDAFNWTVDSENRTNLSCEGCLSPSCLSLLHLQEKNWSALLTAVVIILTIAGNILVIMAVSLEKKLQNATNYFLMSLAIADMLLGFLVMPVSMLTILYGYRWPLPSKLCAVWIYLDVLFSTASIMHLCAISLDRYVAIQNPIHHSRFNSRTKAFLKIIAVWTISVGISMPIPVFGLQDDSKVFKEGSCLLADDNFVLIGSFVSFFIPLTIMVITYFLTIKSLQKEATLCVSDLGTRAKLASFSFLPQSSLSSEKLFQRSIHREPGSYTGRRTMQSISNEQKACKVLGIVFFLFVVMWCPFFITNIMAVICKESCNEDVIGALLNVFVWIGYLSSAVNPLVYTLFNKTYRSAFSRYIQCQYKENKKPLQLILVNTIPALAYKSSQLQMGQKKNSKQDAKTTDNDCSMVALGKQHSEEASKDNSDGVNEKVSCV

SMILES	activity, negative = inhibition
C=CC[C@]1(O)CC[C@H]2[C@@H]3CCC4=CC(=O)CCC4=C3C=C[C@@]21C	-14.2% [at 28.5 µM] (inactive)
CCOC(=O)COc1ccc(Cl)cc1Cl	-1.85% (inactive)
CCOc1cccc(C2(N3CCN(c4ccccc4)CC3)CCC(C)CC2)c1 (stereo not drawn)	-13.6% (inactive)
COP(=O)(OC)Oc1ccc([N+](=O)[O-])cc1	9.74% (inactive)
COc1cc(Cl)c(OC)cc1Cl	5.91% (inactive)
Cc1cccc(OP(=O)(Oc2cccc(C)c2)Oc2cccc(C)c2)c1	-12.4% (inactive)
OP(O)c1ccccc1	-3.79% (inactive)
Oc1ccc2ccc3cccc4ccc1c2c34	-33.1% (inactive)
COP(=S)(OC)Oc1c(Cl)cc(C)cc1Cl	-32.6% (inactive)
CCN1CCC2(CC1)COc1cc3c(cc12)N(C(=O)c1ccc(-c2ccc(-c4nnc(C)o4)cc2C)cc1)CC3	42.3% (inactive)
COP(N)(=S)Oc1ccccc1C(=O)OC(C)C (stereo not drawn)	-14.2% (inactive)
CNP(=O)(OC)Oc1ccc(C(C)(C)C)cc1Cl (stereo not drawn)	-17.7% (inactive)
Cc1cccc2sc3nncn3c12	2.44% (inactive)
CC1(C)CN=C(NN=C(/C=C/c2ccc(C(F)(F)F)cc2)/C=C/c2ccc(C(F)(F)F)cc2)NC1	-4.67% (inactive)
COc1cc(CC(C)N)c(OC)cc1Br (stereo not drawn)	-60.8% (inactive)
O=C(CCl)C(Cl)Cl	3.5% (inactive)
C=C(Cl)CSC(=S)N(CC)CC	-31.3% (inactive)
ClC(Cl)C(Cl)Cl	21.5% (inactive)
CC(=O)CCc1ccc2c(c1)OCO2	8.59% (inactive)
CN(C)C(=O)Nc1cccc(OC(=O)NC(C)(C)C)c1	7.99% (inactive)
CNC(=O)Oc1ccc(N(C)C)c(C)c1	-22.8% (inactive)
COP(=O)(OC)O/C(=C\Cl)c1cc(Cl)c(Cl)cc1Cl	-1.3% (inactive)
COC(=O)C(C)N(C(=O)c1ccco1)c1c(C)cccc1C (stereo not drawn)	4.72% (inactive)
C#CC1(O)CCCCC1	-7.73% (inactive)
CCCCc1c(C)nc(NCC)nc1OS(=O)(=O)N(C)C	-24.7% (inactive)

biological target: 5-hydroxytryptamine receptor 2A (Homo sapiens) (UniProt P28223); assay: 5-hydroxytryptamine receptor 2A (HTR2A) small molecule agonists, cell-based qHTS assay (AID 1963587); conditions: HTR2A-CHO cells, calcium flux fluorescence, agonist mode; series mostly up to 76.8 µM; activation: at the top concentration; further: nearly all actives have a fitted effect of over 30% in size; further: potency means the concentration at half of the fitted maximal effect
Summary of the method: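 HTR2A-CHO cells, plated 18 h at 37 C/5% CO2, dye-loaded 1 h at 37 C; compounds in DMSO added by pin tool (agonist mode). Intracellular calcium flux read as kinetic fluorescence on FDSS over 2 min at 1 s intervals.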

SMILES	activation	Potency
C=CC[C@]1(O)CC[C@H]2[C@@H]3CCC4=CC(=O)CCC4=C3C=C[C@@]21C	-2.25% [at 35.6 µM] (inactive)	
NP(N)(=O)NC(=O)c1ccc(F)cc1	1.17% [at 35.6 µM] (inactive)	
COc1ccc(C(=O)c2c(C)n(CCN3CCOCC3)c3ccccc23)cc1	-1.55% [at 35.6 µM] (inactive)	
CCOC(=O)COc1ccc(Cl)cc1Cl	-3.42% (inactive)	
CCOc1cccc(C2(N3CCN(c4ccccc4)CC3)CCC(C)CC2)c1 (stereo not drawn)	1.09% (inactive)	
COP(=O)(OC)Oc1ccc([N+](=O)[O-])cc1	0.31% (inactive)	
COC(=O)N(C(=O)N1COC2(C(=O)OC)Cc3cc(Cl)ccc3C2=N1)c1ccc(OC(F)(F)F)cc1 (stereo not drawn)	1.07% [at 35.6 µM] (inactive)	
COc1cc(Cl)c(OC)cc1Cl	-0.568% (inactive)	
CC(Cc1ccccc1)NCCn1cnc2c1c(=O)n(C)c(=O)n2C (stereo not drawn)	12.1% (inactive)	
Cc1cccc(OP(=O)(Oc2cccc(C)c2)Oc2cccc(C)c2)c1	11.6% (inactive)	
OP(O)c1ccccc1	2.85% (inactive)	
Oc1ccc2ccc3cccc4ccc1c2c34	16.8% (inactive)	
ClCc1cccc(Cl)c1	-0.832% [at 35.6 µM] (inactive)	
COP(=S)(OC)Oc1c(Cl)cc(C)cc1Cl	-8.44% (inactive)	
CCOP(=S)(OCC)SCS(=O)(=O)CC	1.72% (inactive)	
COP(N)(=S)Oc1ccccc1C(=O)OC(C)C (stereo not drawn)	-4.18% (inactive)	
N#Cc1c(-c2ccc(Cl)cc2)[nH]c(C(F)(F)F)c1Br	8.27% (inactive)	

SMILES	activation	Potency
CNP(=O)(OC)Oc1ccc(C(C)(C)C)cc1Cl (stereo not drawn)	1.19% (inactive)	
Cc1cccc2sc3nncn3c12	-2.7% (inactive)	
CC1(C)CN=C(NN=C(/C=C/c2ccc(C(F)(F)F)cc2)/C=C/c2ccc(C(F)(F)F)cc2)NC1	-3.25% (inactive)	
O=C(CCl)C(Cl)Cl	10.5% (inactive)	
O=c1[nH]c(Cl)c(Cl)cc1Cl	12.2% (inactive)	
CC(=O)[O][Sn]([c]1ccccc1)([c]1ccccc1)[c]1ccccc1		24.5 µM (active)
C=C(Cl)CSC(=S)N(CC)CC	-0.311% (inactive)	
ClC(Cl)C(Cl)Cl	0.751% (inactive)	
CC(=O)CCc1ccc2c(c1)OCO2	1.26% (inactive)	
CN(C)C(=O)Nc1cccc(OC(=O)NC(C)(C)C)c1	-0.138% (inactive)	
COP(=O)(OC)O/C(=C\Cl)c1cc(Cl)c(Cl)cc1Cl	-0.157% (inactive)	
CC(C)(C)c1ccc(OP(=O)(Oc2ccccc2)Oc2ccccc2)cc1	16.1% (inactive)	
COC(=O)C(C)N(C(=O)c1ccco1)c1c(C)cccc1C (stereo not drawn)	-9.08% (inactive)	
C#CC1(O)CCCCC1	0.169% (inactive)	
CSc1ccc(C(=O)C(C)(C)N2CCOCC2)cc1	-0.197% (inactive)	
CCCCc1c(C)nc(NCC)nc1OS(=O)(=O)N(C)C	5.28% (inactive)	

biological target: Muscarinic acetylcholine receptor M1 (Homo sapiens) (UniProt P11229); assay: Cholinergic receptor muscarinic 1 (CHRM1) small molecule antagonists, cell-based qHTS assay (AID 1963588); conditions: CHRM1-CHO antagonist mode, calcium flux fluorescence; series mostly up to 61.5 µM; activity, negative = inhibition: at the top concentration; further: nearly all actives have a fitted effect of over 40% in size; further: potency means the concentration at half of the fitted maximal effect
Summary of the method: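 CHRM1-CHO calcium-flux assay, antagonist mode. Cells were seeded 18 h, dye-loaded 1 h at 37 C and given compound for 5 min at RT, then acetylcholine was added at 50nM. FDSS fluorescence was read 3 min; 15 concentrations, three runs.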

Chain of Muscarinic acetylcholine receptor M1 (Homo sapiens) (P11229 whole entry, looked up): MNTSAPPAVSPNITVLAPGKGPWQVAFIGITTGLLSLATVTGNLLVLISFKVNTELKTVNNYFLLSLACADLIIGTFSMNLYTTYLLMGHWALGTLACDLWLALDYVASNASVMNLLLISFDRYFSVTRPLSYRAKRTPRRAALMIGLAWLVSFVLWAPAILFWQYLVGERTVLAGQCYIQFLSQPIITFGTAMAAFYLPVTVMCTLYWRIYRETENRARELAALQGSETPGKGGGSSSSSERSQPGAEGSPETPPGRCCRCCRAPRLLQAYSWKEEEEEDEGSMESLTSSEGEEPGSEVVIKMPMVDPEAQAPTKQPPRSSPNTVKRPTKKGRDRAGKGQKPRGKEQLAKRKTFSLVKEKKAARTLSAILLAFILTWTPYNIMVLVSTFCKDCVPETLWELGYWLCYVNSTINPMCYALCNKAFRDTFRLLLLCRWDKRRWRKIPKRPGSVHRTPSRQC

SMILES	activity, negative = inhibition	Potency
CCCN1CCC[C@@H]2Cc3[nH]ncc3C[C@H]21	-2.1% [at 28.3 µM] (inactive)	
C=CC[C@]1(O)CC[C@H]2[C@@H]3CCC4=CC(=O)CCC4=C3C=C[C@@]21C	-18% [at 28.3 µM] (inactive)	
NP(N)(=O)NC(=O)c1ccc(F)cc1	-6.64% [at 28.3 µM] (inactive)	
COc1ccc(C(=O)c2c(C)n(CCN3CCOCC3)c3ccccc23)cc1	30.2% [at 28.3 µM] (inactive)	
COP(=O)(OC)Oc1ccc([N+](=O)[O-])cc1	-3.38% (inactive)	
COC(=O)N(C(=O)N1COC2(C(=O)OC)Cc3cc(Cl)ccc3C2=N1)c1ccc(OC(F)(F)F)cc1 (stereo not drawn)	-27.9% [at 28.3 µM] (inactive)	
COc1cc(Cl)c(OC)cc1Cl	1.09% (inactive)	
Cc1cccc(OP(=O)(Oc2cccc(C)c2)Oc2cccc(C)c2)c1	-6.81% (inactive)	
OP(O)c1ccccc1	-0.89% (inactive)	
Oc1ccc2ccc3cccc4ccc1c2c34	-0.191% (inactive)	
ClCc1cccc(Cl)c1	4.34% [at 28.3 µM] (inactive)	
COP(=S)(OC)Oc1c(Cl)cc(C)cc1Cl	8.53% (inactive)	
CCOP(=S)(OCC)SCS(=O)(=O)CC	-16.1% (inactive)	
CN(C)CCc1c[nH]c2cccc(O)c12	0.459% (inactive)	
COP(N)(=S)Oc1ccccc1C(=O)OC(C)C (stereo not drawn)	15.1% (inactive)	
N#Cc1c(-c2ccc(Cl)cc2)[nH]c(C(F)(F)F)c1Br		16.8 µM (active)
CNP(=O)(OC)Oc1ccc(C(C)(C)C)cc1Cl (stereo not drawn)	8.28% (inactive)	
Cc1cccc2sc3nncn3c12	-4.3% (inactive)	
CC1(C)CN=C(NN=C(/C=C/c2ccc(C(F)(F)F)cc2)/C=C/c2ccc(C(F)(F)F)cc2)NC1	0.88% (inactive)	
COc1cc(CC(C)N)c(OC)cc1Br (stereo not drawn)		17.3 µM (active)
O=C(CCl)C(Cl)Cl	1.18% (inactive)	
O=c1[nH]c(Cl)c(Cl)cc1Cl	9.19% (inactive)	
C=C(Cl)CSC(=S)N(CC)CC	-6.12% (inactive)	
ClC(Cl)C(Cl)Cl	-4.64% (inactive)	
CC(=O)CCc1ccc2c(c1)OCO2	46.4% (inactive)	
CN(C)C(=O)Nc1cccc(OC(=O)NC(C)(C)C)c1	-4.51% (inactive)	
CNC(=O)Oc1ccc(N(C)C)c(C)c1	-2.26% (inactive)	
COP(=O)(OC)O/C(=C\Cl)c1cc(Cl)c(Cl)cc1Cl	-12.4% (inactive)	
CC(C)(C)c1ccc(OP(=O)(Oc2ccccc2)Oc2ccccc2)cc1	13% (inactive)	
CC[C@H]1C[C@H]2[C@@H]3CCC4=CC(=O)CC[C@@H]4[C@H]3CC[C@]2(C)[C@H]1O	-1.34% [at 28.3 µM] (inactive)	
